From PubChem BioAssay
Shown are actives, neighbours in structure and some others; about 3.2% of the full set was active somewhere.
Nrf2 block: inhibitors of Nrf2 signaling; A549 ARE-Fluc reporter, luciferase luminescence, 18-24 h; Potency, µM (top dose mostly 46 µM), for inactives: at the top dose activity change, negative = inhibition, hits mostly inhibitors; hit rate 2.1% among 360,000; AID 504444; also: potency is read from the fitted curve at half-maximal effect; % is scaled to controls: 0 for no effect and ±100 for the full control effect; nearly all actives have a fitted effect of over 60% in size
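Quantitative HTS in A549 cells stably bearing an antioxidant response element-firefly luciferase construct. Inhibition of Nrf2-driven transcription was scored by luminescence after 18-24 h of compound exposure at 37 °C.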
A549 viability: A549 cytotoxicity, counter-screen for Nrf2 inhibitors; A549 ARE-Fluc cells, CellTiter-Fluor viability, 18-24 h; Potency, µM (doses to about 46 µM), without a hit: top-dose activity change, negative = cytotoxicity, actives largely listed as inhibitors; AID 504648; hit rate 0.16% among 390,000; also: potency is read from the fitted curve at half-maximal effect; % is scaled to controls: 0 for no effect and ±100 for the full control effect
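Cytotoxicity counterscreen: CellTiter-Fluor fluorescence was measured in A549 ARE_Fluc cells after 18-24 h of compound exposure in a concentration series. The subsequent BugLite luminescent read reports ARE-luciferase activity.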
p53 reactivator: mutant p53 re-activation in reporter cells; H1299 p53-A138V BP100-luciferase reporter, luminescence, 24 h; Potency, µM (highest dose often 92.2 µM), without a hit: at the top dose activity change, positive = activation, actives largely listed as activators; hit rate 0.063% among 320,000; AID 504706; also: potency is read from the fitted curve at half-maximal effect; % of control where 0% means no effect; nearly all actives have a fitted effect of over 45% in size
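p53-null H1299 cells stably carrying temperature-sensitive p53-A138V and a BP100-luciferase reporter were pinned with compounds (4-point, 1:5 series) and held 24 hrs at 37 deg C. Luminescence was read 10 min after detection reagent.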
IL2 activator: activators of IL-2 | activation, % (series mostly up to about 46 µM) | hit rate 0.065% among 360,000 | IL-2 activation reporter assay, cell-based qHTS; stimulated with anti-CD3/CD4/CD28 beads; in transgenic mouse T cells; in the data active = activation above about 50%; inconclusive = mostly about 30% to 49%; also: 0% is about no effect
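EGFP and DsRed fluorescence is measured by plate cytometry in unstimulated transgenic mouse T cells exposed to compound for 60 minutes, then stimulated 18 hours at 37 degrees C with anti-CD3/anti-CD4 beads plus anti-CD28.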
Nrf2 activator: activators of Nrf2 (ARE) signaling; hit rate 0.31% among 410,000; AREc32 ARE-luciferase reporter (MCF7-derived line), luminescence, 24 h; Potency, µM (top dose mostly 46.1 µM), for inactives: top-dose activation, usual class: activators; AID 624171; also: potency is read from the fitted curve at half-maximal effect; % of control where 0% means no effect; nearly all actives have a fitted effect of over 65% in size
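AREc32_Fluc, 1000 cells/well, OPTI-MEM + 5% FBS, o/n 37 deg C 5% CO2; 23 nL cpd by pin tool, 24 hr; Steady-Glo 30 min RT, luminescence.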
BRCA1 expr act: BRCA1 expression activation; Potency, µM (series often up to 46.1 µM), inactives show at the highest dose activation, usual class: activators; MCF7-BRCA1-FFLuc reporter, luminescence, 48 h; response scale: scaled: vehicle 0%, 10 µM genistein 100%; hit rate 1.1% among 380,000; also: potency is read from the fitted curve at half-maximal effect; nearly all actives have a fitted effect of over 80% in size
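Reporter cells (MCF7, BRCA1 promoter-firefly luciferase) received library compounds across a concentration series for 48 h. End-point luminescence was measured and concentration-effect curves derived after normalization.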
Active calls of the source: *; ? = inconclusive; nt = no result given; [ ] = dose if it differs, or a comment. Unless noted, calls follow the shape of the dose curve; as a rule, active = well fitted curve in the direction sought with a large enough effect; inconclusive = small, poorly fitted or top-dose-only effect, or another doubt; inactive = no such curve, though single readings can be large; an effect the other way counts as inactive or inconclusive.

SMILES | Nrf2 block | A549 viability | p53 reactivator | IL2 activator | Nrf2 activator | BRCA1 expr act
CCOc1ccc(N/C=C\C(=O)c2ccc3c(c2)OCO3)cc1 | 7% | -2% | nt | 14 | 2% | 4.5µM*
CN(C)S(=O)(=O)c1ccc2c(c1)N(CC(=O)Nc1ccc(OC(F)(F)F)cc1)C(=O)CS2 | ? | -7% | nt | nt | 9% | -26%
COc1ccc(NC(=O)CSc2nc(-c3ccccc3)cc(-c3cc(OC)c(OC)c(OC)c3)c2C#N)c(OC)c1 | -15% | 3% | nt | nt | 0% | nt
Cc1ccc(NS(=O)(=O)c2ccc(C(=O)NCCN3CCOCC3)cc2)cc1 | 9.2µM* | -2% | 3% | -1 | 0% | -2%
Cc1ccnc2c([N+](=O)[O-])cccc12 | nt | nt | nt | nt | nt | 10%
Cc1oc(C)c2c(=O)cc(-c3ccc4c(c3)OCO4)cc(OC(=O)c3cccc(Br)c3)c12 | 17% | -5% | nt | nt | 4% | nt
COc1ccc(OCC(=O)Nc2ccc(C(=O)OCc3cc(=O)n4nc(C)sc4n3)cc2)cc1 | nt | -2% | nt | nt | -1% | nt
CC(C)c1ccc(NC(=O)CSC2=Nc3ccccc3C3=NC(CC(=O)NCc4ccco4)C(=O)N23)cc1 (configuration not stated) | nt | 1% | nt | nt | 1% | nt
Cc1cc(Cl)ccc1NC(=O)CCCn1nc(C)c2c(C)n(-c3ccccc3)nc2c1=O | ? | -6% | nt | nt | 0% | nt
O=C1N/C(=C\c2ccccc2)c2ccccc21 | ? | 13%[1.84 µM] | 9% | -3 | 8.9µM* | -75%
O=C(COc1ccc(F)cc1Br)NCc1ccccn1 | 19% | -3% | nt | 0 | 2% | ?
CC1(C)Cc2ccccc2/C(=C/C(=O)N2CCCCCC2)N1 | 26µM* | -27% | ? | -1 | 0% | -27%
O=C(N/N=C/c1ccc2c(c1)OCO2)C1CC1 | ? | 0% | ? | -5 | 0% | 7.9µM*
Cc1ccc(S(=O)(=O)N(C)CCCC(=O)Nc2ccncc2)cc1 | 9.2µM* | -6% | -1% | -5 | -1% | 0%
COc1ccc(OC)c(-c2nnc3n2N=C(c2ccc(OC)c(OCC4CC4)c2)CS3)c1 | 15µM* | ? | 2% | -2 | 0% | -81%
O=C(CCCN1C(=O)/C(=C/c2ccccc2Cl)SC1=S)NNC(=O)c1ccccc1Cl | 18µM* | -10% | -24% | 2 | -2% | -92%
Cc1ccc(S(=O)(=O)N2CCN(CCOc3cccc(C)c3)CC2)cc1 | 21µM* | -7% | -3% | 0 | 0% | -4%
Cc1cccc(C(=O)N2CCc3cc(-c4nc(NC(=O)CN5CCCC5)sc4C)ccc32)c1 | 4% | -4% | 5% | 0 | -1% | -7%
Cc1ccc(OCCCCn2c(CCNC(=O)C3CCCCC3)nc3ccccc32)cc1 | -1% | -4% | nt | nt | nt | 5%
O=C(COC(=O)CCC(=O)c1ccc(F)cc1)Nc1cccc(S(=O)(=O)N2CCOCC2)c1 | 1% | -2% | 0% | -3 | 0% | 0%
CCOc1ccc(S(=O)(=O)Nc2cccc(OC)c2)c2cccnc12 | 15µM* | -17% | nt | nt | 7% | -32%
CC(=O)Nc1ccc2nc(-c3ccc(Br)o3)[nH]c2c1 | ? | 3% | ? | 0 | 3% | 10µM*
Clc1ccc(-c2noc3ncnc(NCCCN4CCN(c5ccccc5)CC4)c23)cc1 | -5% | -26% | nt | nt | 1% | -19%
O=[N+]([O-])c1ccc(COc2cccc3cccnc23)cc1 | ? | -1% | 16% | -2 | 4% | 11µM*
CN=Cc1sc2ccccc2c1O | -11% | -30% | ? | -1 | 5% | -33%
Cc1nn(-c2nc3ccccc3s2)c(N)c1-c1ccc(Cl)cc1 | 18% | -13% | ? | 3 | 3% | -55%
